# SMARCA2 act: activators of SMARCA2 function. MG213 cells, MMTV-luciferase reporter, dexamethasone, overnight. activation, % at 9.1 µM. hit rate 1% among 370,000; in the data active = activation above about 7.8%
# GAA850 FXN act: increases GAA850 frataxin promoter reporter activity; activation, % at 6 µM; hit rate 0.56% among 360,000; AID 540364; HEK293 lucGAA850 FXN promoter luciferase reporter, 24 h; percent of 10 µM SAHA response;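 active = activation above the average of all compounds screened plus 3 SD, cutoff fixed separately per campaign, cut at about 7.5% in these data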
# proKLK7 act: activates the human kallikrein-7 zymogen; AID 652039; purified proKLK7, EDANS-DABCYL substrate fluorescence; 100% is mature enzyme control, 0% vehicle; hit rate 0.9% among 370,000; activation, % at 7 µM;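 active = activation above the mean of all tested compounds plus 3 SD, computed per campaign excluding outliers beyond control limits, cut at about 13% in these data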
# FAS-TE inh: blocks the thioesterase domain of human fatty acid synthase; recombinant FAS-TE, OMFH fluorogenic substrate, fluorescence endpoint; inhibition, % at 15 µM; hit rate 0.67% among 360,000; AID 602261;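 active = compounds whose normalised, plate-corrected inhibition of enzyme fluorescence in the single-dose primary screen is 50% or more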
# proKLK7 act conf: proKLK7 activation, confirmation; shares compounds with proKLK7 act; purified proKLK7, EDANS-DABCYL substrate fluorescence; scaled: vehicle 0, mature enzyme 100; hit rate 68% among 3,200; activation, % at 7 µM; AID 686949;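 active = activation, as change over the incubation, above the mean of all tested compounds plus 3 SD, cut at about 13% in these data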
# EDANS-DABCYL int: optically interferes with EDANS-DABCYL signal, flagging KLK7 hits | shares compounds with proKLK7 act | EDANS-DABCYL substrate fluorescence interference, no enzyme, 4 h; solvent 0%, active enzyme control 100% | activation, % at 7 µM | hit rate 80% among 3,200 | AID 686952;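 active = activation above the all-compound mean plus 3 SD, ignoring values outside control-based bounds, cut at about 4.8% in these data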;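 note: value is the 4 h activation minus the activation read at time zero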
# K7 EDANS ctr: EDANS fluorescence interference in dose response, no enzyme. shares compounds with proKLK7 act. EDANS-DABCYL peptide fluorescence interference. EC50, µM. hit rate 20% among 250. AID 720493;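 active = compounds that raise the fluorescence signal in this interference counterscreen, with EC50 at or below 10 µM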;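 note: intact quenched peptide substrate alone read at 355 nm excitation and 520 nm emission; signal is fluorescence gain from T0 to T4 after four hours at room temperature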
# Hits are given with their value; n = inactive; x = not tested or not shown. Sampled rows, rich in hits. Any-hit rate of the full collection: about 2.9%.
SMILES,SMARCA2 act,GAA850 FXN act,proKLK7 act,FAS-TE inh,proKLK7 act conf,EDANS-DABCYL int,others
COCCN(CCOC)Cc1c(O)ccc2c1O/C(=C\c1ccco1)C2=O,n,n,19,n,23,27,
COc1ccc(NS(=O)(=O)c2cccc(N3CC(O)=C(c4ccccc4)C3=N)c2)cc1,n,n,n,n,x,x,
CS(=O)(=O)NN1C(=O)c2ccccc2NC1c1c[nH]c2ccccc12 (centres undefined),n,n,14,n,n,n,
COc1ccc(-c2coc3c(CN4CCOCC4)c(O)ccc3c2=O)cc1,n,n,52,n,50,56,
C[C@H]1COc2c(N3CCN(C)CC3)c(F)cc3c(=O)c(C(=O)O)cn1c23,n,n,172,n,55,56,
Cc1cc(NC(=O)c2c(F)cccc2Cl)no1,n,n,n,n,x,x,
Cc1ccc(-c2cc(C(=O)N3CCN(C4CCS(=O)(=O)C4)CC3)c3ccccc3n2)cc1 (centres undefined),n,n,n,n,x,x,
Cc1cccc(N2C(=O)CC(N(O)c3ccccc3)C2=O)c1 (centres undefined),n,n,274,n,349,366,
C=CCn1c(N)c(C(=O)OCCC)c2nc3ccccc3nc21,n,n,60,n,52,50,
COc1ccc(NC(=O)C(CCCCNC(=O)OC(C)(C)C)NC(=O)OCc2ccccc2)cc1 (centres undefined),n,n,n,n,x,x,
CS(=O)(=O)c1ccc(-c2sc3ccccc3c2C#CCCO)cc1,n,n,n,n,x,x,
CCN1C(=O)N[C@@H](CCc2ccccc2)[C@H](C(C)=O)[C@H]1C,n,n,n,n,x,x,
COCCCNC(=O)/C(C#N)=C/c1c(N2CCN(C)CC2)nc2ccccn2c1=O,n,n,17,n,n,12,
O=C(CNS(=O)(=O)/C=C/c1ccccc1)OC1CCOC1=O (centres undefined),n,n,n,n,x,x,
CC(C)=CCn1c2ccc(NC(=O)Nc3ccc(N(C)C)cc3)cc2c(=O)n1C,n,n,14,n,n,6.5,
COc1cc(CN2C[C@@H](CO)O[C@@H](n3cnc4c(NC(C)C)ncnc43)C2)cc(OC)c1OC,n,n,n,n,x,x,
COCCn1nnnc1SCC(=O)c1ccccc1,n,n,n,n,x,x,
O=C(/C=C/c1ccc(NC(=O)c2ccccc2-c2ccccc2C(=O)O)cc1)c1ccccc1,n,n,n,n,x,x,
S=C1NC(C23CC4CC(CC(C4)C2)C3)=CC(c2ccc3c(c2)OCO3)N1 (centres undefined),n,n,n,n,x,x,
COC(=O)C1=C(C)NC2=C(C(=O)CCC2)C1c1cn(Cc2ccc(Cl)cc2Cl)nc1-c1ccccc1 (centres undefined),n,n,n,n,x,x,
CCCC(=O)Nc1ccc(-c2cn3cccnc3n2)cc1,n,n,58,n,67,63,
N#CCc1nn2c(-c3ccccc3)ccnc2c1C#N,n,n,14.9,n,n,4.7,
O=C(N/N=C/c1ccccn1)c1ccc(NC(=O)c2ccccc2Cl)cc1,n,n,n,n,x,x,
CCOCC(=O)Nc1ccc(-c2cn3cccnc3n2)cc1,n,n,39,n,67,79,
CCOC(=O)N1CCN(C(=O)C(=O)Nc2ccc3nc4n(c(=O)c3c2)CCCCC4)CC1,n,n,n,n,x,x,
SMILES,SMARCA2 act,GAA850 FXN act,proKLK7 act,FAS-TE inh,proKLK7 act conf,EDANS-DABCYL int,others
CN(C(=O)c1cccc(NC(=O)Cc2ccc(NC(=O)C3CCCN(C(=O)C4CCCC4)C3)cc2)c1)C1CCCCC1 (centres undefined),n,n,n,n,x,x,
C[C@H](CO)N1C[C@H](C)[C@@H](CN(C)C(=O)NC2CCCCC2)Oc2ccc(NC(=O)NC3CCCCC3)cc2C1=O,n,n,n,n,x,x,
CC(C)CC(=O)Nc1ccc(-c2cn3cccnc3n2)cc1,n,n,70,n,66,68,
CC(=O)c1ccc(S(=O)(=O)Nc2cccc(S(=O)(=O)NC3=NCCC3)c2)cc1,n,n,n,n,x,x,
C=CCN(c1ccccc1)S(=O)(=O)c1cccc(C(=O)Oc2ccc3c(C)cc(=O)oc3c2)c1,n,n,42,n,405,422,
NC(Cc1ccc(Cl)cc1)c1csc(NC(=O)Nc2ccccc2-c2ccccc2)n1 (centres undefined),n,n,n,n,x,x,
COc1cc(-c2ccc3oc(-c4ccsc4)c(C#CC4(O)CCCCC4)c3c2)cc(OC)c1OC,n,n,12.8,n,n,9.6,
COc1cccc2[nH]c3c(Cl)ncnc3c12,n,n,17.3,n,31.5,31.3,
CS(=O)(=O)N1CCN(C(=O)c2cc(-c3ccccc3)nc3ccccc23)CC1,n,n,n,n,x,x,
c1cc(-c2cnc3cccnn23)c2cccnc2c1,n,n,18,n,18,22,
COc1ccc(-c2sc3ccccc3c2-c2cc(OC)ccc2C=O)cc1,n,x,n,n,x,x,
COC(=O)[C@]12C[C@H](CC(=O)N3CCSCC3)C(=O)N(Cc3ccccc3)C1=C[C@H](C1CCCC1)O[C@@H]2C,n,x,n,x,x,x,
Cn1c(=O)c2cc(NC(=O)NCc3ccc(F)cc3)ccc2n1C/C=C/c1ccccc1,n,n,n,n,x,x,
COc1cc2cc(C(N)=O)c(N)nc2cc1OC,n,n,73.3,n,64.8,69.1,
CCOC(=O)C1=C(COC(=O)/C=C/c2ccccc2F)NC(=O)NC1C (centres undefined),n,n,n,n,x,x,
CC[n+]1c(C)cc2c(sc3ccccc32)c1C,n,n,n,n,x,x,
CCOC(=O)C1CCN(S(=O)(=O)c2ccc(-c3cc(C(F)(F)F)n(C)n3)s2)CC1,n,n,n,n,x,x,
O=C(NC1CCCC1)C(c1ccc(F)cc1)N(C(=O)Cc1cccs1)c1ccc2c(c1)OCCO2 (centres undefined),n,n,n,n,x,x,
Cc1cc(=O)oc2c(CN3CCOCC3)c(O)ccc12,n,n,99.5,n,74.1,64.8,
Cc1c(C)c2c(OCC(=O)N[C@@H](CC(C)C)C(=O)O)cc3c(c2oc1=O)CCC(C)(C)O3,n,n,45,n,41,27,K7 EDANS ctr=n
Clc1ccc(CSc2ncn[nH]2)cc1,n,n,n,n,x,x,
C=CCNC(=O)CN1CCC(n2nnc3cc(C(F)(F)F)ccc32)CC1,n,n,n,n,x,x,
Cc1nc2[nH]c(=O)c3c(n2n1)NC1=C(C(=O)CC(C)(C)C1)C3c1ccccc1 (centres undefined),n,n,46.7,n,n,10.6,
CCC(=O)Oc1ccc2c(c1)O/C(=C\c1ccco1)C2=O,n,n,51,n,478,467,
CCC(=O)OCC(=O)Nc1cc([N+](=O)[O-])ccc1OC,n,n,n,n,x,x,
O=C1CC(N(O)c2ccccc2)C(=O)N1c1ccc(Cl)c(Cl)c1 (centres undefined),n,n,34,n,459,467,
COc1ccc2[nH]c(=O)cc(C(=O)O)c2c1,n,n,20,n,39,45,
COc1ccc2cc(C3=CC(=O)CCC3)ccc2c1,n,n,24,n,n,n,
O=c1ccc2cc3c4c(c2o1)CCCN4CCC3,n,n,89,n,67,73,

# Screening results (PubChem BioAssay)
